The values that follow come from PubChem BioAssay (EPA / NIEHS).

A short description of experiment [1]: ATG_RORE_CIS: Attagene CIS-FACTORIAL HepG2 Assay for human RAR-related Orphan Receptor Element (RORE) (AID 2282959). As to conditions: HepG2 Attagene cis-factorial RORE reporter, mRNA; actives raise or lower the signal. An outline of the steps: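 RORE reporter transcripts reflecting endogenous factor activity were read after 24 h compound exposure of transfected HepG2 cells, using reverse transcription, PCR, fluorescent labelling and capillary electrophoresis sizing. Gain or loss fitted against DMSO.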

Experiment [2] can be described thus: ATG_Sox_CIS: Attagene CIS-FACTORIAL HepG2 Assay for human SRY-box transcription factor (SOX) (AID 2282960). As to conditions: HepG2 Attagene cis-factorial SOX reporter, mRNA; actives raise or lower the signal. The procedure, abridged:
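Reporter transcripts, measured by RT-PCR and capillary electrophoresis of labelled fragments, report endogenous SOX transcription factor activity. Transiently transfected human HepG2 cells receive chemical for 24 h; changes in either direction are fitted relative to DMSO.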

In experiment [3] the target is Transcription factor Sp1 (Homo sapiens) (UniProt P08047). In words: ATG_Sp1_CIS: Attagene CIS-FACTORIAL HepG2 Assay for human Specificity Protein 1 (Sp1) (AID 2282961). The conditions noted are these: HepG2 Sp1 cis-reporter transcription, actives raise or lower the signal. The procedure, abridged:
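Read-out is reporter transcript level, measured by RT-PCR and fluorescent capillary electrophoresis after 24 h chemical treatment. System: transiently transfected HepG2 cells reporting endogenous transcription factor activity; gain or loss fitted against DMSO baseline.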

Experiment [4] is described as follows: ATG_SREBP_CIS: Attagene CIS-FACTORIAL HepG2 Assay for human Sterol Regulatory Element Binding (SREBP) (AID 2282962). As to conditions: HepG2 Attagene cis-factorial SREBP reporter, mRNA; actives raise or lower the signal. An outline of the steps: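 In this cis-format assay, HepG2 liver cells express reporters controlled by promoter elements responsive to native transcription factors. Exposure lasts 24 h; reporter mRNA fluorescence from capillary electrophoresis gives the signal, fitted bidirectionally against DMSO.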

Experiment [5] concerns the target Signal transducer and activator of transcription 3 (Homo sapiens) (UniProt P40763). In words: ATG_STAT3_CIS: Attagene CIS-FACTORIAL HepG2 Assay for human Signal Transducer and Activator of Transcription 3 (STAT3) (AID 2282963). The conditions noted are these: HepG2, Attagene cis-factorial STAT3 reporter transcription; actives raise or lower the signal. The procedure, abridged:
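Readout is reporter transcript quantified by RT-PCR and capillary electrophoresis, with 6-FAM primer extension and HpaI digestion. Total RNA is taken 24 h after dosing transiently transfected HepG2 carrying cis-regulated reporter units. Bidirectional fit against DMSO.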

A short description of experiment [6]: ATG_TA_CIS: Attagene CIS-FACTORIAL HepG2 Assay for human TA Basal Promoter (AID 2282964). The conditions noted are these: HepG2 Attagene CIS-factorial TA basal promoter reporter; actives raise or lower the signal. The procedure, abridged:
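Multiplexed mRNA reporter assay, HepG2, 24 h. Reporter cDNA amplified, 6-FAM primer-extended, HpaI-cut, CE-sized; DMSO = negative control and baseline.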

Experiment [7] in a line: ATG_TCF_b_cat_CIS: Attagene CIS-FACTORIAL HepG2 Assay for human T-Cell-Factor with beta-catenin (TCF/b-cat) (AID 2282965). As to conditions: HepG2 TCF/beta-catenin cis-reporter transcription, actives raise or lower the signal. The procedure, abridged: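 Endogenous transcription factor activity is captured through cis-promoter reporter constructs transiently introduced into human HepG2 liver cells. Induced reporter mRNA is measured after 24 h and fitted bidirectionally relative to DMSO.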

A short description of experiment [8]: ATG_TAL_CIS: Attagene CIS-FACTORIAL HepG2 Assay for human TAL Basal Promoter (AID 2282966).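 Note: background control endpoint measuring basal TAL promoter reporter mRNA not a specific factor.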 The conditions noted are these: HepG2 Attagene cis-factorial TAL promoter reporter; actives raise or lower the signal. The procedure, abridged:
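Human hepatoma HepG2 cells, transfected with promoter-regulated reporter units, were treated 24 h. Reporter transcript levels, measured through RT-PCR and capillary electrophoresis, were fitted for gain or loss relative to DMSO.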

Experiment [9] can be described thus: ATG_TGFb_CIS: Attagene CIS-FACTORIAL HepG2 Assay for human Transforming Growth Factor (TGF) (AID 2282967). The conditions noted are these: HepG2 Attagene CIS TGFb reporter, mRNA transcription; actives raise or lower the signal. The procedure, abridged: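 Transcript-level reporter readout: HepG2 transfectants, 24 h exposure, RNA to cDNA, reporter-specific PCR, fluorescent primer extension, capillary sizing against ROX standards. Gain- or loss-of-signal relative to DMSO.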

The target in experiment [10] is Steroid hormone receptor ERR1 (Homo sapiens) (UniProt P11474). Briefly: ATG_ERRa_TRANS: Attagene TRANS-FACTORIAL HepG2 Assay for human Estrogen-Related Receptor alpha (ERRa) (AID 2282971; active = hit-call score of the fitted dose curve at least 0.9, where 1 is the maximum). The conditions noted are these: HepG2 Attagene TRANS reporter, ERRa transactivation. The procedure, abridged: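 Signal gain relative to DMSO for an ERRa-Gal4 chimeric receptor, read as reporter mRNA by RT-PCR/capillary electrophoresis. Human HepG2 liver cells, transient multiplex reporter transfection, 24 h chemical exposure.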

Experiment [11] addresses X-box-binding protein 1 (Homo sapiens) (UniProt P17861). In words: ATG_Xbp1_CIS: Attagene CIS-FACTORIAL HepG2 Assay for human X-box Binding Protein 1 (XBP1) (AID 2282972). The conditions noted are these: HepG2 XBP1 cis-element reporter, Attagene multiplex; actives raise or lower the signal. An outline of the steps: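 Changes in reporter transcript abundance, read by RT-PCR and capillary electrophoresis, reflect endogenous transcription factor activity. Transfected HepG2 cells received compound for 24 hours; DMSO defined baseline for bidirectional analysis.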

The nature of experiment [12]: ATG_M_19_TRANS: Attagene TRANS-FACTORIAL HepG2 Assay for M19 Transcription Factor (Internal Marker) (AID 2282974; active = hit-call score of the fitted dose curve at least 0.9, where 1 is the maximum). As to conditions: HepG2 Attagene TRANS-FACTORIAL M19 internal marker reporter. The procedure, abridged:
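Background-control readout: after 24 h chemical exposure of transfected HepG2 carrying GAL4-driven reporter units, RNA was reverse-transcribed, amplified, fluorescently labeled and sized by capillary electrophoresis; gain-of-signal fit against DMSO.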

A short description of experiment [13]: ATG_GAL4_TRANS: Attagene TRANS-FACTORIAL HepG2 Assay for GAL4 (Internal Marker) (AID 2282976; active = hit-call score of the fitted dose curve at least 0.9, where 1 is the maximum). As to conditions: HepG2 Attagene TRANS GAL4 internal marker reporter. An outline of the steps: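 Liver HepG2 line bearing multiplexed GAL4-UAS reporter constructs; 24 h chemical treatment. Transcripts were quantified as fluorescent fragments on capillary electrophoresis after RT-PCR and HpaI cut, with activity fitted upward from DMSO.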

For experiment [14], the target named is Glucocorticoid receptor (Homo sapiens) (UniProt P04150). Briefly: ATG_GR_TRANS: Attagene TRANS-FACTORIAL HepG2 Assay for human Glucocorticoid Receptor (GR) (AID 2282978; active = hit-call score of the fitted dose curve at least 0.9, where 1 is the maximum;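 note: activators score as hits since higher reporter transcript over DMSO is fitted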). The conditions noted are these: HepG2 Attagene TRANS GR reporter, mRNA transcription. An outline of the steps: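 Readout is reporter transcript from a chimeric GR-Gal4 acting on GAL4-UAS in transfected human HepG2 liver cells after 24 h exposure, quantified by RT-PCR and capillary electrophoresis. Activation fitted upward against DMSO.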

Experiment [15] addresses Bile acid receptor (Homo sapiens) (UniProt Q96RI1). Briefly: ATG_FXR_TRANS: Attagene TRANS-FACTORIAL HepG2 Assay for Farnesoid X Receptor (FXR) (AID 2282979; active = hit-call score of the fitted dose curve at least 0.9, where 1 is the maximum;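 note: hits raise reporter mRNA above DMSO so AC50 marks FXR activation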). As to conditions: HepG2 Attagene TRANS FXR-GAL4 reporter transcription. An outline of the steps: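 After 24 h chemical treatment of transfected HepG2 cells, GAL4-UAS reporter transcripts driven by an exogenous FXR-GAL4 fusion were measured by RT-PCR and capillary electrophoresis. Increases over DMSO were fitted.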

Experiment [16] addresses Estrogen receptor (Homo sapiens) (UniProt P03372). In words: ATG_ERa_TRANS: Attagene TRANS-FACTORIAL HepG2 Assay for human Estrogen Receptor alpha (ERa) (AID 2282970; active = hit-call score of the fitted dose curve at least 0.9, where 1 is the maximum). As to conditions: HepG2 Attagene TRANS ERa GAL4 reporter, mRNA. An outline of the steps:
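Signal derives from fluorescence of labelled reporter PCR fragments separated by capillary electrophoresis. HepG2 cells transiently carrying multiple GAL4-UAS reporter units were treated 24 hours, and induction above DMSO baseline was fitted as activity.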

The target of experiment [17] is Nuclear receptor subfamily 1 group I member 3 (Homo sapiens) (UniProt Q14994). In words: ATG_CAR_TRANS: Attagene TRANS-FACTORIAL HepG2 Assay for human Constitutive Androstane Receptor (CAR) (AID 2282969; active = hit-call score of the fitted dose curve at least 0.9, where 1 is the maximum;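 note: activators raise reporter mRNA above DMSO so AC50 marks induction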). As to conditions: HepG2 Attagene TRANS-FACTORIAL CAR reporter. The procedure, abridged:
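Signal is reporter mRNA induction relative to DMSO, measured 24 h after dosing by RT-PCR with fluorescent primer extension and capillary electrophoresis. Human HepG2 liver cells carried transiently transfected chimeric NR-Gal4/GAL4-UAS reporter constructs.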

The nature of experiment [18]: ATG_VDRE_CIS: Attagene CIS-FACTORIAL HepG2 Assay for human Vitamin D Receptor Element (VDRE) (AID 2282968). As to conditions: HepG2 VDRE cis-reporter transcription, actives raise or lower the signal. An outline of the steps: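 Readout is VDRE-driven reporter mRNA reflecting endogenous factor activity in human HepG2 cells, sampled 24 h post-dose. Quantification used labelled RT-PCR products separated by capillary electrophoresis; bidirectional analysis relative to DMSO.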

By AC50 is commonly meant the concentration giving half of the maximal activity seen.

The structures appear in SMILES notation. Results filed as inconclusive are left out. Active and inactive are the calls of the source. Rule for the calls, unless noted: active = hit-call score of the fitted dose curve at least 0.9, where 1 is the maximum; inactive = score below 0.9.

Signal transducer and activator of transcription 3 (Homo sapiens), sequence (P40763 whole entry, looked up): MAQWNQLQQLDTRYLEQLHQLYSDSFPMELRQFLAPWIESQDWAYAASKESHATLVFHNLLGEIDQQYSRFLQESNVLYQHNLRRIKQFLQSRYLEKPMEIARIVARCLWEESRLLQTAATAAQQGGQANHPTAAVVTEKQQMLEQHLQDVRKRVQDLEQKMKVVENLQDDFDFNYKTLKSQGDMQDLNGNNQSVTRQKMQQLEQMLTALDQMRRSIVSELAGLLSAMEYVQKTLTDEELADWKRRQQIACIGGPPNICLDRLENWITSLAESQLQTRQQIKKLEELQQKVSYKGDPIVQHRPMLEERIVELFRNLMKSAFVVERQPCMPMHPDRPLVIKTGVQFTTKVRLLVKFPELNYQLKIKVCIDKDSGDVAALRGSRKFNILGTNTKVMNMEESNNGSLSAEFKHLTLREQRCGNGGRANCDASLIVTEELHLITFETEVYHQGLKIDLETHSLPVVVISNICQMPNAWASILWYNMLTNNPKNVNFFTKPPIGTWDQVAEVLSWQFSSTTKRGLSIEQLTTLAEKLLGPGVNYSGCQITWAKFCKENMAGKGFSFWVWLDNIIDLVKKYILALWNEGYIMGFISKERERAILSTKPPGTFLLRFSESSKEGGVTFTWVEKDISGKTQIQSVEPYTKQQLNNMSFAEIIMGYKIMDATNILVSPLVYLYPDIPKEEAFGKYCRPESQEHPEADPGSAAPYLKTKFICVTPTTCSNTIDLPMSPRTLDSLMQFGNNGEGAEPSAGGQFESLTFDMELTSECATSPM
Transcription factor Sp1 (Homo sapiens), sequence (P08047 whole entry, looked up): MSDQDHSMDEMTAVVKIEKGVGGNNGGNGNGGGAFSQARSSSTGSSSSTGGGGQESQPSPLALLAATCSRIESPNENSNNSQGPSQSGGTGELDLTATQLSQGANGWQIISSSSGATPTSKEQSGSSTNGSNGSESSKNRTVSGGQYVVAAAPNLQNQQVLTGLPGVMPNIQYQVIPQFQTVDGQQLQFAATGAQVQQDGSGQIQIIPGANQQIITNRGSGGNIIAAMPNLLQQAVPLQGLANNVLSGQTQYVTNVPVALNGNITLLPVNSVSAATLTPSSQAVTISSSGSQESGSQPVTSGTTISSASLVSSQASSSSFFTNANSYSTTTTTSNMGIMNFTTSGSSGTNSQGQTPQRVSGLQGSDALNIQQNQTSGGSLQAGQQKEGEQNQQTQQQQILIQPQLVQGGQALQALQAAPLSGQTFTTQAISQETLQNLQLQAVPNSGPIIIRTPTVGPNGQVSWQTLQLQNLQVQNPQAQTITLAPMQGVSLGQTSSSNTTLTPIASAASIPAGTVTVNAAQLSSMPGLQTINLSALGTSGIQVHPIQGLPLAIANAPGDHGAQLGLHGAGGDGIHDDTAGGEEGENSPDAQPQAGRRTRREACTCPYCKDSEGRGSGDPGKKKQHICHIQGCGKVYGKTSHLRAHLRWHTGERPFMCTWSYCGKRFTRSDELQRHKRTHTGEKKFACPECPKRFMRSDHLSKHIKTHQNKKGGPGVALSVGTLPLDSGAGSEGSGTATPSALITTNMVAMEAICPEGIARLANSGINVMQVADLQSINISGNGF
Steroid hormone receptor ERR1 (Homo sapiens), sequence (P11474 whole entry, looked up, the tested form may be a part): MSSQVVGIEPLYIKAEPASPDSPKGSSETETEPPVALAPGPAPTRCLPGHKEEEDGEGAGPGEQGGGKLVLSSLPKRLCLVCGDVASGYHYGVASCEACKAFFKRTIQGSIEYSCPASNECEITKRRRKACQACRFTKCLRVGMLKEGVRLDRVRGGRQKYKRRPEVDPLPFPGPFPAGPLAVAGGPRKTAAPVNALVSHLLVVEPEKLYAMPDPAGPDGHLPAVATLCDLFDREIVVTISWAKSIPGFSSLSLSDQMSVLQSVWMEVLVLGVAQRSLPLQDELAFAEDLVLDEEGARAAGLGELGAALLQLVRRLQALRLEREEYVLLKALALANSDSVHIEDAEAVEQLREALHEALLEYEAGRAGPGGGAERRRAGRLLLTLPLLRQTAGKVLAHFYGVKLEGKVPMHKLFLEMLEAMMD
Glucocorticoid receptor (Homo sapiens), sequence (P04150 whole entry, looked up, the tested form may be a part): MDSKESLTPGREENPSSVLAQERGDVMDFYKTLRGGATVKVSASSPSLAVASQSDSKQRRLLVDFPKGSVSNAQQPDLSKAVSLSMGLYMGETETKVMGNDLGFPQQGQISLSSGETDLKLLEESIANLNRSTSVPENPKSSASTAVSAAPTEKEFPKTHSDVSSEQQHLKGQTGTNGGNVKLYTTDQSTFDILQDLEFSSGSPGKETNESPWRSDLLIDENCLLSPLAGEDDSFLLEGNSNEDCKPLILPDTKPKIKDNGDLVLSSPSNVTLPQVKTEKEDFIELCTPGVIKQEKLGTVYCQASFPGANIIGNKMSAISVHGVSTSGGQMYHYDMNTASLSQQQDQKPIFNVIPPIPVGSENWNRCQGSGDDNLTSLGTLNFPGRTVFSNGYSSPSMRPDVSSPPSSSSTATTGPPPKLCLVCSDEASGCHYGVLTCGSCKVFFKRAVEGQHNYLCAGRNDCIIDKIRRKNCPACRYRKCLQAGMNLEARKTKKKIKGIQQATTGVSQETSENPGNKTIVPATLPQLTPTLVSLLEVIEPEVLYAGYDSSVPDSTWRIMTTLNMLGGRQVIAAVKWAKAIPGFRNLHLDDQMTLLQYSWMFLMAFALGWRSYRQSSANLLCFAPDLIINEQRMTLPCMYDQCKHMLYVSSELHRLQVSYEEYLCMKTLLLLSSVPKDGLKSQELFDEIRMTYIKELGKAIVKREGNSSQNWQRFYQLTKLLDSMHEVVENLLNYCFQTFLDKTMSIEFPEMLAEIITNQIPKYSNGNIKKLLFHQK
X-box-binding protein 1 (Homo sapiens), sequence (P17861 whole entry, looked up): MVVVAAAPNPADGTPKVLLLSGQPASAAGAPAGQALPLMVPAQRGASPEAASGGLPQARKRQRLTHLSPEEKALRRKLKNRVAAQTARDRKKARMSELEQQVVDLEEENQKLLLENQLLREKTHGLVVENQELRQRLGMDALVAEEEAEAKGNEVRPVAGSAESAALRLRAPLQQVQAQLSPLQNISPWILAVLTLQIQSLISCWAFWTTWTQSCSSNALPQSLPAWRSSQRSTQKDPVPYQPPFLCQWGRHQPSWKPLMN
Bile acid receptor (Homo sapiens), sequence (Q96RI1 whole entry, looked up, the tested form may be a part): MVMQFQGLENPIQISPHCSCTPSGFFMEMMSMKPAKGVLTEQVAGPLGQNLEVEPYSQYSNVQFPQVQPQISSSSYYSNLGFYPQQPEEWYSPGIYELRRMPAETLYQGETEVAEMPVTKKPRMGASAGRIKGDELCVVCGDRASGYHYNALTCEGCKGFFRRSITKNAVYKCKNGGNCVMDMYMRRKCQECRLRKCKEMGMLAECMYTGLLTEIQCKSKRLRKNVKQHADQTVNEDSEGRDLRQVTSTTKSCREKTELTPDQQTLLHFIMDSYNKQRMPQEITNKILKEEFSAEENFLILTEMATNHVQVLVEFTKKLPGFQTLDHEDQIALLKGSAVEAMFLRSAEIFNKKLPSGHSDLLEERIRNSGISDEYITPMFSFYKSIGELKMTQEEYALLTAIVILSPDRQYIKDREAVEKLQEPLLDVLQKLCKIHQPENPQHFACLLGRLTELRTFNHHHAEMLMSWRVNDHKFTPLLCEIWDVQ
Estrogen receptor (Homo sapiens), sequence (P03372 whole entry, looked up, the tested form may be a part): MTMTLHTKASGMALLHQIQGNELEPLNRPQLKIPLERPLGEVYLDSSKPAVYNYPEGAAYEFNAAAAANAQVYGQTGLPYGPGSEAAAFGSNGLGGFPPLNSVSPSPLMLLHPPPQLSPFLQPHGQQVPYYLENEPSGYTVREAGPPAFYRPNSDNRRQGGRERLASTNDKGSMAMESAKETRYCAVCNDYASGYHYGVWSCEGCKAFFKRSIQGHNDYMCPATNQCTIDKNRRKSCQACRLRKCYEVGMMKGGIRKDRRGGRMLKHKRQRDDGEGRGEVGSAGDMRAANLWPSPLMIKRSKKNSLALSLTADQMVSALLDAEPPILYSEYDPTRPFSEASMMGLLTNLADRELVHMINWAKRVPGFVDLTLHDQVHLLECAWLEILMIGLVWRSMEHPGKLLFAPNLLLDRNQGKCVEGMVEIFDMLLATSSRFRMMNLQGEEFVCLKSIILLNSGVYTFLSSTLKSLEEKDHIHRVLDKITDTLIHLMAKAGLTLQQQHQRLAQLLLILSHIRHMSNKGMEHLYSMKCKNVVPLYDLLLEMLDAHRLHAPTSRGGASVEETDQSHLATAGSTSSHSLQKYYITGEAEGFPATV
Nuclear receptor subfamily 1 group I member 3 (Homo sapiens), sequence (Q14994 whole entry, looked up, the tested form may be a part): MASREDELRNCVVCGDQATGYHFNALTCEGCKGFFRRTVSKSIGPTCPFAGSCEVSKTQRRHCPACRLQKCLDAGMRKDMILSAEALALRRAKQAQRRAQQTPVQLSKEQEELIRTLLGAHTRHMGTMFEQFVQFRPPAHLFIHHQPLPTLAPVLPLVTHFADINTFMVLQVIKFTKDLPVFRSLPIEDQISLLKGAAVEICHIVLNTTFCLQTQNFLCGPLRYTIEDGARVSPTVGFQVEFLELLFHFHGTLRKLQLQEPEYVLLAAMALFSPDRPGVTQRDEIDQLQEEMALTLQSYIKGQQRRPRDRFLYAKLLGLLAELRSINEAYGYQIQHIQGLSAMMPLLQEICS

For the compound `Brc1ccc(Oc2c(Br)cc(Br)cc2Br)c(Br)c1`, the outcome in [1], in [2], in experiment [3], in experiment [4], in experiment [5] and in [6] was inactive. Also, the call in experiment [7], in experiment [8], in experiment [9], in experiment [10], in [11] and in experiment [12] was inactive. Moreover, the compound was classed as inactive in [13], in experiment [14] and in [15].
Take `c1ccc(-c2cccc(-c3ccccc3)c2)cc1`: the result in experiment [1], in experiment [2], in experiment [3], in [4], in [5] and in experiment [6] was inactive. Further, the outcome in experiment [7], in experiment [8], in experiment [11] and in experiment [15] was inactive. The half-maximal activity concentration (AC50) in experiment [9] is 56.6 µM (active); in [16], 27.3 µM (active).
On to `O=[N+]([O-])c1ccccc1O`, for which the outcome in experiment [1], in [2], in experiment [3], in [4], in [5] and in [6] was inactive. The compound was called inactive in experiment [7], in [8], in experiment [9], in [10], in experiment [11] and in experiment [12]. The call in [13] and in experiment [14] was inactive.
For the compound `CCOP(=S)(OCC)OP(=S)(OCC)OCC`, the result in experiment [1], in experiment [2], in [3], in experiment [4], in experiment [5] and in [6] was inactive. In addition, the compound was called inactive in experiment [7], in experiment [8], in experiment [9], in experiment [17], in experiment [11] and in [12]. Besides, the call in experiment [13], in experiment [14] and in experiment [15] was inactive.
Regarding `O=[N+]([O-])c1cc([As](=O)(O)O)ccc1O`, the result in [1], in experiment [3], in experiment [4], in [5], in experiment [6] and in [7] was inactive. Also, the outcome in experiment [8], in experiment [9], in experiment [18], in [16], in experiment [10] and in [11] was inactive. The compound was called inactive in [13] and in [14].
Consider `C=CC(Cl)CCl` (centres undefined), for which the result in [1], in [2], in [3], in [4], in experiment [5] and in [6] was inactive. Moreover, the outcome in [8], in [9], in experiment [11], in [14] and in experiment [15] was inactive.
Turning to `Cc1cc(Cl)ccc1O`, the result in [1], in experiment [2], in [3], in [4], in [5] and in experiment [6] was inactive. Also, the call in experiment [8], in [9], in [17], in experiment [11], in experiment [12] and in [14] was inactive. In addition, in experiment [15], the compound was called inactive.
